NTMT1 inhibitor: blocks human N-terminal methyltransferase 1 activity; Q9BV86; NTMT1 MTase-Glo SAH luminescence, purified enzyme; Potency, µM (titrated, usually from 114 µM), usual class: inhibitors; 59,000 tested, 2.5% active; also: nearly all actives have a fitted effect of over 65% in size
Target sequence (Q9BV86 whole entry, looked up): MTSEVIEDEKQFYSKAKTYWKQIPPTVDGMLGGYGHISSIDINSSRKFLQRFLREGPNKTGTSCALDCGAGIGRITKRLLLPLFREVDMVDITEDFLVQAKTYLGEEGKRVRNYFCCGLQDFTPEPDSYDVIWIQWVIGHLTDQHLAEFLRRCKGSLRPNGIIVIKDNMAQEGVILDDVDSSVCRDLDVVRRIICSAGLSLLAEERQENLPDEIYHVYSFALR
OvCa metastasis: ovarian cancer metastasis inhibition, 3D TME model; SKOV3ip1-GFP adhesion/invasion on 3D omental model, fluorescence; Potency, µM (top dose mostly 45.8 µM), actives largely listed as inhibitors; 46,000 tested, 0.1% active; also: nearly all actives have a fitted effect of over 65% in size
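Primary human omental fibroblast/mesothelial 3D culture pre-formed 48 h. SKOV3ip1-GFP cells added with compounds (0.36-46 umol/L), incubated 2 h RT/16 h 37 C, fixed; GFP cells quantified at 488/509 nm.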
GPR32 ag: activates human resolvin D1 receptor GPR32; activation, % at 76.9 µM; CHO-K1 GPR32 beta-arrestin PathHunter luminescence, 90 min; zero percent set by DMSO-only wells; AID 1346428; O75388; 48,000 tested, 2.5% active;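 active = activation of at least 60% and not above a set upper limit, about 1 call in 100 departs from these limits; inconclusive = activation of 40% to 60%, or above that upper limit; inactive = activation under 40%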
Target sequence (O75388 whole entry, looked up): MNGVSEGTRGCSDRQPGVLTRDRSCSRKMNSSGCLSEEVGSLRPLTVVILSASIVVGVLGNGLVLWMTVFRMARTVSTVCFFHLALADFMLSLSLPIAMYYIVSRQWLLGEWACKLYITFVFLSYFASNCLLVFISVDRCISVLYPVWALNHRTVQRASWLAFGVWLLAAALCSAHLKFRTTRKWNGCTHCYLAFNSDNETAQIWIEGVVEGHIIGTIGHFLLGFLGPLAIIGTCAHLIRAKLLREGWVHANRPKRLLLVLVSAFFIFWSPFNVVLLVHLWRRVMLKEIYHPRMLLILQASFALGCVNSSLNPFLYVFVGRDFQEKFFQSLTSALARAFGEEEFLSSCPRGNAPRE
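PathHunter beta-arrestin recruitment in CHO-K1 cells stably expressing ProLink-tagged GPR32. Cells were exposed to compound for 90 min at 37 C, then chemiluminescence was read after 1 h detection at ambient temperature; DMSO served as basal control.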
FH mod: Identification of activators of human fumarate hydratase by quantitative high-throughput screening | AID 1347055, 2019 | 54,000 tested, 0.22% active | Potency, µM (series often up to 79.9 µM), hits mostly inhibitors | Fumarate hydratase, mitochondrial (Homo sapiens), P07954 | FH coupled MDH/diaphorase resazurin fluorescence, 15 min; also: the screen sought activators but most active calls are inhibition curves; nearly all actives have a fitted effect of over 45% in size
Hits are given with their value; - = inactive; ? = inconclusive; . = no result shown; ! = repeats disagree. This is a sample that favours compounds with a hit; in the whole collection about 3.8% have one here. Unless noted, calls follow the shape of the dose curve; as a rule, active = well fitted curve in the direction sought with a large enough effect; inconclusive = small, poorly fitted or top-dose-only effect, or another doubt; inactive = no such curve, though single readings can be large; an effect the other way counts as inactive or inconclusive.

SMILES	NTMT1 inhibitor	OvCa metastasis	GPR32 ag	FH mod
CC(C)(C)C1CCc2oc3ccc(NS(=O)(=O)c4cc(Cl)ccc4Cl)cc3c2C1 (stereo not drawn)	-	?	-	-
COc1cc(Nc2nc3ccccc3nc2NS(=O)(=O)c2ccc(NC(=O)c3ccc(OC)c(C)c3)cc2)cc(OC)c1	-	.	.	-
CC(C)(C)C1CCc2oc3ccc(NS(=O)(=O)c4ccc(C(=O)O)cc4)cc3c2C1 (stereo not drawn)	50µM	-	-	?
Cc1ccccc1NS(=O)(=O)c1ccc2[nH]cc(C(=O)NC3CCCCC3)c(=O)c2c1	-	-	-	?
CC/C(=C(\c1ccccc1)c1ccc(OCCN(C)C)cc1)c1ccccc1	?	.	-	?
CCCOc1cccc(C(=O)Nc2ccc(-c3nc4ccccc4o3)cc2)c1	-	-	108	-
CN(C)S(=O)(=O)c1ccc(C(=O)NC2CC(=O)N(c3ccc4c(c3)OCCO4)C2)cc1 (stereo not drawn)	89µM	-	-	-
CCc1ccc(CNCc2c(C(=O)O)n(Cc3ccc(C)cc3)c3cc(C)ccc23)cc1	-	-	-	?
COc1ccc(-n2c(=O)c3ccc(C(=O)NCc4ccc(C)cc4)cc3n(CC(=O)Nc3ccc(F)cc3)c2=O)cc1	-	-	94	-
COc1ccc(OCC(=O)NCC(c2ccc(Cl)cc2)N2CCCCC2)cc1 (stereo not drawn)	?	-	-	-
[O-][n+]1cccc(/C(Cl)=N/OC[C@@H](O)CN2CCCCC2)c1	-	.	-	-
CCC(C(=O)Nc1c(C)cc(C)cc1C)n1c(=O)c(-c2ccccc2NC(C)=O)nc2ccccc21 (stereo not drawn)	89µM	-	-	-
CCN1CCOC(=O)C1CC(=O)Nc1ccc(Br)cc1 (stereo not drawn)	-	-	74	-
COc1ccc(C2C=C(c3ccccc3)Nc3nc(NS(=O)(=O)c4ccc(Cl)cc4)nn32)cc1 (stereo not drawn)	?	-	?	?
CCCCCn1c(=O)[nH]c2cc(C(=O)N3CCN(c4cccc(C)c4)C(C)C3)ccc2c1=O (stereo not drawn)	?	-	104	-
Cc1c(C(=O)OC2CCCC2)[nH]c2c1C(=O)CC(c1ccc(Cl)cc1)C2 (stereo not drawn)	-	-	-	-
CCC[C@@H](NC(=O)[C@@H]1[C@H]2CCC[C@@H]2CN1C(=O)[C@@H](NC(=O)[C@@H](NC(=O)c1cnccn1)C1CCCCC1)C(C)(C)C)C(=O)C(=O)NC1CC1	-	-	.	-
COc1ccc(NC(=O)Cn2cnc3sc(C)c(S(=O)(=O)N4CCN(C)CC4)c3c2=O)cc1Cl	-	-	-	-
Cc1cccc(OCC(=O)Nc2ccc3nc(Nc4cccc(Cl)c4)cc(C)c3c2)c1	-	?	103	-
COc1cccc(N2CCN(C(=O)c3cc4c(=O)n(Cc5cccnc5)ccc4nc3C)CC2)c1	-	-	-	-
COc1ccc(-c2cc(C(F)(F)F)nc(S(C)(=O)=O)n2)cc1	-	?	109	-
COc1ccc(-c2cc(C(F)(F)F)nc(SCC(=O)NC(C)c3ccccc3)n2)cc1 (stereo not drawn)	-	-	106	-
CCc1ccc(CNCc2c(C(=O)O)n(Cc3cccc(F)c3)c3cc(OC)ccc23)cc1	-	-	109.4	-
Cc1cc(NC(=O)CN2C(=O)C(C)(C)c3ccccc32)ccc1Br	-	-	-	-
C/C=C/C=C/C=C/C(=O)O[C@@H]1C=C(CO)C(O)(C(=O)OC)[C@@]2(C)CCCC(C)(C)C12 (stereo partly drawn)	-	.	.	-
SMILES	NTMT1 inhibitor	OvCa metastasis	GPR32 ag	FH mod
Cc1cc(C)cc(NS(=O)(=O)c2ccc(N3CCCCS3(=O)=O)cc2)c1	-	-	-	-
CCc1ccc(-c2nc(-c3cc4ccccc4oc3=O)sc2C)cc1	-	-	-	-
CCCN(CCC)CCNC(=O)c1cc(-c2ccc(Br)s2)nc2ccccc12	-	?	-	-
CCCc1nnc(SCc2cc(=O)c3c(C)cc(C)cc3[nH]2)n1C	-	-	-	-
CCn1cc2nc(SCC(=O)Nc3ccc(C)cc3C)n(Cc3ccc(C)cc3)c(=O)c2n1	89µM	?	-	-
O=S(=O)(Nc1nc2n(n1)C(c1ccccc1)C=C(c1ccc(Cl)cc1)N2)c1ccccc1 (stereo not drawn)	-	-	72.2	?
CC(=O)Nc1ccc(NC(=O)c2nc(S(=O)(=O)Cc3ccc(F)cc3)ncc2Cl)cc1	-	3.2µM	-	-
CCOc1ccc(-n2cc(-c3ccccc3)c3c(NC4CCCC4)ncnc32)cc1	-	-	-	?
CCc1ccc(C2=C(C)C(N3CCC(C(=O)Nc4ccc(F)cc4)CC3)=NS2(=O)=O)cc1	-	-	74	-
CCSc1nc2c([nH]c3ccccc32)c(=O)n1-c1ccc(F)cc1	-	-	79	-
COc1ccc(C(=O)c2cn(Cc3ccc(C)cc3)c3cc4c(cc3c2=O)OCO4)cc1	-	-	-	-
O=C(CSc1cn(CCNC(=O)c2c(F)cccc2F)c2ccccc12)Nc1ccccc1F	-	-	66	-
COC(=O)c1cc(S(=O)(=O)N2CCN(c3ccc(OC)cc3)CC2)c[nH]1	-	-	-	-
CCCC(=O)C1=C(c2ccc(C)cc2)N(C(=O)CCC)n2cnnc2S1	?	?	-	-
O=C(c1ccc(F)cc1)N1CCCC(c2nc(-c3ccc(F)cc3)no2)C1 (stereo not drawn)	-	.	.	-
Cc1cccc(NC(=O)c2c(NC(=O)C(F)(F)F)sc3c2CCCCC3)c1	10µM	?	-	?
COC(=O)Nc1nc2ccc(S(=O)c3ccccc3)cc2[nH]1 (stereo not drawn)	-	-	-	-
CCCCC(=O)Nc1cccc(-c2nc3ccccc3s2)c1	-	-	92	-
COc1ccc(NC(=O)CN2C(=O)C(C)(C)c3ccccc32)cc1Cl	-	-	103	-
S=c1nc[nH]c2nc[nH]c12	25µM!	-	-	-
Cc1cc(C)c(NC(=O)Cn2nnc(C(=O)Nc3ccc(F)cc3F)c2N)c(C)c1	?	-	-	-
Cc1ccc(-n2c(=O)c3ccc(C(=O)NCc4ccco4)cc3n(Cc3ccccc3Cl)c2=O)cc1	-	-	-	-
Cc1cccc(NS(=O)(=O)c2ccc(-n3cccn3)cc2)c1C	?	-	73	-
COc1ccc(CCNC(=O)CSc2cn(CCNC(=O)c3ccccc3F)c3ccccc23)cc1OC	-	-	80	-
O=C1CCSc2ccc(S(=O)(=O)Nc3ccc(Cl)c(C(F)(F)F)c3)cc2N1	-	-	71	-
SMILES	NTMT1 inhibitor	OvCa metastasis	GPR32 ag	FH mod
COc1ccc(-c2cc(C(F)(F)F)nc(SCCC(=O)Nc3ccc(O)cc3)n2)cc1	-	-	86	-
CCC(C(=O)Nc1cccc(C#N)c1)n1c(=O)c(-c2ccccc2NC(C)=O)nc2ccccc21 (stereo not drawn)	-	-	-	?
CCCn1c2ccccc2c2cnn(CC(=O)NCCc3ccc(OCC)cc3)c(=O)c21	-	?	-	-
CCn1cc2nc(SCc3cccc(C(F)(F)F)c3)n(CCc3ccccc3)c(=O)c2n1	-	-	-	32µM
COc1cc2ncnc(Nc3cc(Br)c(O)c(Br)c3)c2cc1OC	?	-	.	-
CCc1cnc2c(c1SCC(=O)Nc1cc(Cl)ccc1OC)c(=O)n(C)c(=O)n2C	-	-	-	-

Source: PubChem (National Center for Advancing Translational Sciences (NCATS))
